Compounds with a hit are over-represented: about 19% of the library has one in this group of screens.
KB-3-1 cytotox – KB-3-1 parental cell cytotoxicity; actives 1.4% (n = 400,000); Potency, µM (highest dose often 46.1 µM), usual class: cytotoxic; KB-3-1 viability, CellTiter-Glo ATP luminescence, 72 h; AID 1347075; also: nearly all actives have a fitted effect of over 60% in size
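Cells are dispensed, compounds pinned in, plates held at 37 °C for 72 h, then CellTiter-Glo is added and luminescence read after 10 minutes. Cell line: parental KB-3-1 in phenol-red-free DMEM, 10% FBS.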
DT40 TDP1 CPT – DT40-hTDP1 cell growth loss with CPT; AID 686979; Potency, µM (doses to about 46.2 µM), without a hit: top-dose activity change, negative = growth inhibition, most hits filed as inhibitors; actives 12% (n = 420,000); chicken DT40 Tdp1-/-;hTDP1 cells + 20 nM CPT, ATP luminescence, 48 h; also: nearly all actives have a fitted effect of over 55% in size
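Chicken DT40 Tdp1-/- cells stably complemented with human TDP1 were seeded at 400 cells/well in medium containing 20 nM camptothecin, exposed to pin-transferred compounds, and grown at 37 °C for at least 48 hr. Viability was read as ATP luminescence.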
DT40 TDP1 no CPT – qHTS for Inhibitors of human tyrosyl-DNA phosphodiesterase 1 (TDP1): qHTS in cells in absence of CPT; Potency, µM (top dose mostly 46.2 µM), without a hit: at the top dose activity change, negative = growth inhibition, hits mostly inhibitors; actives 15% (n = 420,000); AID 686978, 2013; DT40 Tdp1-/- hTDP1 cells, no CPT, ATP luminescence, 48 h; also: nearly all actives have a fitted effect of over 55% in size
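Cells were dispensed at 400 per well, compounds added by pin tool, plates incubated ≥48 hr at 37 °C, then CellTiter-Glo added for 30 min at room temperature before luminescence reading. Line: DT40 Tdp1-/- complemented with hTDP1; camptothecin omitted.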
HT1080-NT tox – kills 2HG-producing HT-1080-NT fibrosarcoma cells; actives 1.6% (n = 360,000); Potency, µM (top dose mostly 46.1 µM), inactives show at the top dose activity, negative = less viability, usual class: cytotoxic; AID 686970; HT-1080-NT fibrosarcoma viability, CellTiter-Glo ATP luminescence, 48 h;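 also: NT is the 2HG producing partner of a matched IDH1 knockdown line; 0% = DMSO-treated cells and -100% = media-only wells without cells; nearly all actives have a fitted effect of over 55% in size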
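A 48-hour cytotoxicity screen used HT-1080-NT cells plated 2 hours before compound delivery. ATP-based CellTiter-Glo luminescence measured viability, normalized to DMSO and no-cell controls.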
KB-V1 MDR tox – KB-V1 MDR subline cytotoxicity; KB-V1 MDR cells viability, CellTiter-Glo, 72 h; Potency, µM (doses to about 46.1 µM), actives largely listed as cytotoxic; actives 3.4% (n = 400,000); AID 1347076; also: nearly all actives have a fitted effect of over 60% in size
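Potencies derive from concentration-effect curves fitted to normalized luminescence (CellTiter-Glo) of KB-V1 cells treated for 72 h at 37 degrees C in phenol-red-free DMEM containing 10% FBS.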
HT1080 IDH1KD tx – kills HT-1080 cells with IDH1 knockdown; HT-1080 IDH1 knockdown viability, ATP luminescence, 48 h; Potency, µM (top dose mostly 46.1 µM), without a hit: at the highest dose activity, negative = toxicity, actives largely listed as cytotoxic; actives 2% (n = 360,000);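 also: 0% = DMSO wells and -100% = cell-free medium wells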
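Using the IDH1-knockdown HT-1080 line run in the same batch and compound series as the NT line, viability after 48 h at 37 °C was determined by CellTiter-Glo luminescence and expressed as % activity.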
Numbers without * were called inactive; i = inactive; ? = inconclusive; . = not tested or not shown; [ ] = another dose, or the depositor's remark. Calls follow the shape of the dose curve; as a rule, active = well fitted curve in the direction sought with a large enough effect; inconclusive = small, poorly fitted or top-dose-only effect, or another doubt; inactive = no such curve, though single readings can be large; an effect the other way counts as inactive or inconclusive. Unless noted, % is scaled to controls: 0 for no effect and ±100 for the full control effect; potency is read from the fitted curve at half-maximal effect.

SMILES | KB-3-1 cytotox | DT40 TDP1 CPT | DT40 TDP1 no CPT | HT1080-NT tox | KB-V1 MDR tox | HT1080 IDH1KD tx
COCCN(C(=O)COC(=O)C(C)(C)Oc1ccc(Cl)cc1)c1c(N)n(Cc2ccccc2)c(=O)[nH]c1=O | i | -10.0% | -9.4% | 1.4%[9.24 µM] | ? | -3.6%
CC(CNc1nc2ccc(Cl)cc2n2cnnc12)c1ccccc1 (configuration not stated) | i | ? | ? | 4.0% | i | 11.7%
Cc1ccc(CNC(=O)Cn2ncc3c([nH]c4ccc(C)cc43)c2=O)cc1 | i | -4.1% | -2.4% | . | i | .
CCN(CC)S(=O)(=O)c1ccc2c3c(cccc13)C(=O)N2 | i | -16.8% | ? | -6.3% | i | 0.3%
CCOC(=O)c1c(C)[nH]c(C(=O)N2CCc3cc(OC)c(OC)cc3C2)c1C | i | 10.3µM* | 16.4µM* | -9.4% | ? | ?
CCOc1ccccc1OCCOCCOc1ccccc1[N+](=O)[O-] | i | -26.7% | 10.3µM* | 1.6% | ? | 1.0%
CC(C)(C)NC(=O)CN1CCCN(C(=O)c2cccc(S(=O)(=O)N3CCc4ccccc43)c2)CC1 | i | ? | ? | 0.3% | i | 2.8%
Cc1ccc(NC(=O)CSc2nc3ccc(NC(=O)COc4ccc(C)cc4)cc3s2)cc1 | ? | 10.3µM* | 18.4µM* | . | ? | .
CCn1c(COc2ccccc2)nnc1SCC(=O)Nc1cc(OC)ccc1OC | i | ? | ? | -3.8% | 13µM* | -9.6%
CCN(CC)S(=O)(=O)c1ccc2c(c1)N(CC(=O)Nc1ccc(Cl)cc1)C(=O)C1CCCN21 (configuration not stated) | i | ? | ? | . | i | .
CCOC(=O)c1cc(NC(=O)Nc2ccccn2)c(C)nc1C | ? | ? | -17.0% | -1.6% | i | -2.5%
CCCN1CNc2c(c(=O)[nH]c(=S)n2CCc2ccc(Cl)cc2)C1 | . | ? | ? | -6.7% | . | 0.5%
CC(C)(C)OC(=O)C[C@H]1C/C=C\C[C@@H](CC(=O)N(CCO)Cc2ccccc2)C(=O)NC[C@H](c2ccccc2)OC1=O | i | 20.6µM* | 14.6µM* | 11.3% | i | 2.8%
COc1ccccc1N1CCN(C(=O)c2cnc(N3CCCCC3)c3ccccc23)CC1 | . | 4.61µM* | 3.66µM* | . | . | .
C=CCSc1nnc(NC(=O)CSc2nc(CCC)cc(=O)[nH]2)s1 | ? | ? | ? | -27.6% | 20.6µM* | -19.0%
COC(=O)c1[nH]c2c(c1C)C(=O)CC(c1cccs1)C2 (configuration not stated) | ? | 0.731µM* | 0.82µM* | 1.03µM* | 2.06µM* | 1.03µM*
Cn1c(=O)[nH]c(=O)c2c1nc(N1CCCCC1)n2CCSc1ncccn1 | i | -15.6% | -13.6% | -2.1% | i | -1.4%
COc1ccccc1Nc1nn2c(=O)c3ccc(C(=O)N4CCC(C)CC4)cc3nc2s1 | i | 23.1µM* | 18.4µM* | -12.4% | i | -22.2%
CC1CN(S(=O)(=O)c2cccc(-c3csc(-c4ccccc4)n3)c2)CC(C)O1 (configuration not stated) | ? | ? | 25.9µM* | 1.0% | i | -10.2%
Cc1cc2c(cc1C)NC(CC(=O)Nc1cccc(C)c1C)C(=O)N2 (configuration not stated) | i | 14.6µM* | 16.4µM* | . | i | .
COc1ccc(-c2csc(C3=C(O)CN(Cc4ccc(Cl)cc4)C3=N)n2)cc1OC | i | -11.6% | -29.7% | -0.4% | i | ?
COC(=O)c1ccc(NC(=O)CSc2nnc(C)n2-c2ccccc2)cc1 | i | -6.1% | 7.3% | 7.2% | i | 8.2%
CCc1ccc(OCC(=O)NNC(=O)c2cc(S(=O)(=O)N3CCOCC3)ccc2N2CCCC2)cc1 | i | -17.1% | 0.4% | -4.1% | ? | -1.9%
Cc1ccccc1Cn1c2ccccc2c2cnn(CC(=O)NC3CCC(C)CC3)c(=O)c21 (configuration not stated) | i | 18.4µM* | 18.4µM* | . | ? | .
COc1ccc(C2Nc3ccccc3-c3nnc(SC)nc3O2)cc1C (configuration not stated) | i | 2.4% | -14.5% | . | i | .
SMILES | KB-3-1 cytotox | DT40 TDP1 CPT | DT40 TDP1 no CPT | HT1080-NT tox | KB-V1 MDR tox | HT1080 IDH1KD tx
O=C(CN1CCN(c2ccccn2)CC1)Nc1ccc(Cl)c(C(F)(F)F)c1 | i | 18.4µM* | 18.4µM* | 0.8% | ? | -11.6%[9.24 µM]
CCCn1c(SCC(=O)NC(C)(C)C)nnc1-c1ccco1 | i | 9.0% | 0.1% | 9.7% | i | 14.0%
COc1ccccc1NC(=O)N1CCN(c2ccnc3cc(Cl)ccc23)CC1 | i | ? | 16.4µM* | -1.5% | i | -22.0%
N#CCC1c2ccccc2CCN1C(=O)Nc1ccc(Cl)cc1 (configuration not stated) | i | -15.8% | -15.8% | 7.2% | i | -29.7%
CC(C)c1ccccc1NC(=O)COC(=O)Cc1c[nH]c2ccccc12 | i | 0.082µM* | -10.5% | -3.3% | i | 0.4%
Cc1ccc(C)c(NC(=O)c2cc(-c3cc(C)ccc3O)n[nH]2)c1 | i | ? | ? | 32.6µM* | i | ?
COc1cc(/C=C/C(=O)N2CCCN(C(=O)/C=C/c3cc(OC)c(OC)c(OC)c3)CC2)cc(OC)c1OC | ? | 1.8% | ? | 9.2% | i | -0.6%
CCC(C)c1ccccc1OCCn1c(CCNC(=O)C2CCCCC2)nc2ccccc21 (configuration not stated) | ? | ? | ? | . | i | .
Cc1cnc(CNc2nc3cc(-c4ccccc4C)sc3c(=O)n2C)cn1 | i | ? | ? | 2.1% | ? | 1.5%
CCc1cccc(CC)c1NC(=S)NCCc1c(C)[nH]c2ccccc12 | ? | ? | ? | -14.8% | i | -15.2%
N/C(Cc1ccccc1)=N\OC(=O)c1cccc2ccccc12 | ? | ? | ? | ? | i | 20.6µM*
COc1ccc(C)cc1/C=C/C(=O)N1CCN(S(=O)(=O)c2cccs2)CC1 | i | 20.6µM* | ? | -0.4% | i | 0.6%
CC(=O)c1ccc(F)c(-c2cc(C)cc3c2OC(CNC(=O)C2CCCCN2C)C3)c1 (configuration not stated) | . | -6.0%[9.04 µM] | ? | . | . | .
CCCCCCCCCCCCCCCCCCOP(=O)([O-])OC1CC[N+](C)(C)CC1 | . | 4.5%[21.1 µM] | 6.2%[21.1 µM] | . | . | .

Screening data: PubChem BioAssay, National Center for Advancing Translational Sciences (NCATS)
